Experimental data reported in PubChem BioAssay (EPA / NIEHS).
Results filed as inconclusive are left out. Activity calls are given as the source filed them. How the source made its calls, unless noted: active means hit-call score of the fitted dose curve at least 0.9, where 1 is the maximum; inactive means score below 0.9.

What was measured:
[1] = target: Retinoic acid receptor RXR-alpha (Homo sapiens) (UniProt P19793); test: ATG_RXRa_TRANS: Attagene TRANS-FACTORIAL HepG2 Assay for human Retinoid X Receptor alpha (RXRa) (AID 2283012; active means hit-call score of the fitted dose curve at least 0.9, where 1 is the maximum)
Retinoic acid receptor RXR-alpha (Homo sapiens), sequence (P19793 whole entry, looked up, the tested form may be a part): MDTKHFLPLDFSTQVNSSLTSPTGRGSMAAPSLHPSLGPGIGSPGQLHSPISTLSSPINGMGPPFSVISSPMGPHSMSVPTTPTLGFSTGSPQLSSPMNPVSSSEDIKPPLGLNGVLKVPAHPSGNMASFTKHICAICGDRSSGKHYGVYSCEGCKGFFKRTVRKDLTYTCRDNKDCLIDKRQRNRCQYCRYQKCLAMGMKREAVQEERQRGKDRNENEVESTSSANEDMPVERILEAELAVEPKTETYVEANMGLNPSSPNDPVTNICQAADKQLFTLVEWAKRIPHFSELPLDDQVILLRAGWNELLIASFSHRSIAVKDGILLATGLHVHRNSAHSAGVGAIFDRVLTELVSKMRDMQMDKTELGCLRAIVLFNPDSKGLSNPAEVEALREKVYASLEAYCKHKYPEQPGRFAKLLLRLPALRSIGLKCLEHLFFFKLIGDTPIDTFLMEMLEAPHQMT
Procedure, shortened: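 Cells (HepG2) carried transiently transfected GAL4-responsive reporter units. Following a 24 h chemical incubation, reporter mRNA induction was read via RT-PCR fragment analysis; DMSO served as negative control and baseline.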

[2] = target: human Thyroid Receptor alpha (THRa1), THRA (gene 7067) (UniProt P10827); test: ATG_THRa1_TRANS: Attagene TRANS-FACTORIAL HepG2 Assay for human Thyroid Receptor alpha (THRa1) (AID 2283014; active means hit-call score of the fitted dose curve at least 0.9, where 1 is the maximum)
human Thyroid Receptor alpha (THRa1), THRA (gene 7067), sequence (P10827 whole entry, looked up, the tested form may be a part): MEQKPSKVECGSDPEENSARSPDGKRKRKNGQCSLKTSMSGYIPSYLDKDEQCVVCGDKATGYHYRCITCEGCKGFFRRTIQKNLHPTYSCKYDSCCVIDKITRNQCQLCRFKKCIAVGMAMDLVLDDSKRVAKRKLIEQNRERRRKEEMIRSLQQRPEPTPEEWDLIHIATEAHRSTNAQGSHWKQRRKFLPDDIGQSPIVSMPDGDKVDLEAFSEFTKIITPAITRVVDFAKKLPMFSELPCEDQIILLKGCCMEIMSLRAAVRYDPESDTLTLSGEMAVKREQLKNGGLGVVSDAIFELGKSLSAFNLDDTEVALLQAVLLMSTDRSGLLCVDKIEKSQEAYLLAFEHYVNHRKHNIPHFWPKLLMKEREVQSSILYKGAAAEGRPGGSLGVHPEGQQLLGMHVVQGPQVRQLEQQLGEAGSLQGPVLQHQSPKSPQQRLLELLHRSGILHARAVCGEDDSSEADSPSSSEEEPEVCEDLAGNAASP
Procedure, shortened: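 Transcripts from GAL4-UAS-driven reporters, measured after 24 h compound exposure by RT-PCR plus capillary electrophoresis of 6-FAM-labeled fragments, were fitted for gain of signal relative to DMSO. Cells: transiently transfected HepG2 expressing NR-Gal4 chimeras.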

[3] = read-out: E-selectin (Homo sapiens) (UniProt P16581); test: BSK_3C_Eselectin: BioMAP Diversity Plus: 3C Assay for Eselectin Biomarker Activity (AID 2283015); details: primary human endothelial cells (HUVEC); actives raise or lower the signal
Procedure, shortened: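 E-selectin ELISA readout, fitted bidirectionally relative to DMSO, taken 24 h post-dosing in HUVEC cultures of the 3C system. Overt cytotoxicity tracked with sulforhodamine B staining of parallel wells.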

[4] = read-out: Interleukin-1 alpha (IL1a), IL1A (gene 3552); test: BSK_BE3C_IL1a: BioMAP Diversity Plus: BE3C Assay for Interleukin-1 alpha (IL1a) Biomarker Activity (AID 2283016); details: primary human bronchial epithelial cells; actives raise or lower the signal
Procedure, shortened: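 Cultures of primary human bronchial epithelial cells receive test chemical. After 24 h, IL-1a is quantified by ELISA, while parallel wells are fixed in TCA and SRB-stained for total protein. Changes in either direction are fitted relative to DMSO.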

[5] = read-out: Monocyte Chemoattractant Protein-1 (MCP1), CCL2 (gene 6347); test: BSK_3C_MCP1: BioMAP Diversity Plus: 3C Assay for Monocyte Chemoattractant Protein-1 (MCP1) Biomarker Activity (AID 2283017); details: primary human endothelial cells (HUVEC); actives raise or lower the signal
Procedure, shortened: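 MCP-1 was measured by ELISA 24 h after dosing in primary HUVEC 3C cultures and fitted in both directions relative to DMSO; cytotoxicity was checked by SRB total-protein staining in parallel wells.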

[6] = read-out: Monocyte Chemoattractant Protein-1 (MCP1), CCL2 (gene 6347); test: BSK_4H_MCP1: BioMAP Diversity Plus: 4H Assay for Monocyte Chemoattractant Protein-1 (MCP1) Biomarker Activity (AID 2283018); details: primary human endothelial cells (HUVEC); actives raise or lower the signal
Procedure, shortened: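 Readout: MCP-1 ELISA on compound-treated HUVEC, sampled 24 h post-dosing. Baseline and negative control DMSO; bidirectional fit. Overt toxicity checked alongside by sulforhodamine B protein staining at time of biomarker measurement.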

[7] = read-out: Human Leukocyte Antigen - DR isotype (HLADR), HLA-DRA (gene 3122); test: BSK_3C_HLADR: BioMAP Diversity Plus: 3C Assay for Human Leukocyte Antigen - DR isotype (HLADR) Biomarker Activity (AID 2283019); details: primary human endothelial cells (HUVEC); actives raise or lower the signal
Procedure, shortened: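 Bidirectional fitting against DMSO was applied to the HLA-DR ELISA signal from human umbilical vein endothelial cells, 24 h post-dose. Cytotoxicity came from parallel SRB total-protein staining; 3C proliferation was counted by SRB at 48 h.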

[8] = read-out: Interleukin-8 (IL8), CXCL8 (gene 3576); test: BSK_3C_IL8: BioMAP Diversity Plus: 3C Assay for Interleukin-8 (IL8) Biomarker Activity (AID 2283020); details: primary human endothelial cells (HUVEC); actives raise or lower the signal
Procedure, shortened: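 Human vascular endothelial cells (umbilical vein) in the 3C system; IL-8 level detected by ELISA at 24 h post-dose, with DMSO as baseline.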

[9] = read-out: Monokine induced gamma interferon (MIG), CXCL9 (gene 4283); test: BSK_3C_MIG: BioMAP Diversity Plus: 3C Assay for Monokine induced gamma interferon (MIG) Biomarker Activity (AID 2283021); details: primary human endothelial cells (HUVEC); actives raise or lower the signal;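 on AC50: MIG protein level measured by immunoassay in the treated endothelial cultures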
Procedure, shortened: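 After 24 h of treatment, human umbilical vein endothelial cultures (3C system) had their MIG biomarker level determined by ELISA, with DMSO serving as negative control.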

[10] = BSK_3C_SRB: Viability Assessment in the BioMAP Diversity Plus: 3C Assay (AID 2283023); details: primary human endothelial cells (HUVEC);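 further: fitted both ways against DMSO so a hit may be signal rise or drop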
Procedure, shortened: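 Cytotoxicity readout in parallel HUVEC 3C cultures: after 24 h compound exposure, cells fixed with 10% TCA, stained with 0.1% SRB and read at 560 nm. Gain or loss relative to DMSO fitted.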

[11] = read-out: Matrix Metallopeptidase 1 (MMP1), MMP1 (gene 4312); test: BSK_BE3C_MMP1: BioMAP Diversity Plus: BE3C Assay for Matrix Metallopeptidase 1 (MMP1) Biomarker Activity (AID 2283024); details: primary human bronchial epithelial cells; actives raise or lower the signal
Procedure, shortened: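 Dose cells, wait 24 h, run MMP1 ELISA; cells are human bronchial epithelial primaries. Both increases and decreases relative to DMSO counted.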

[12] = BSK_3C_Vis: BioMAP Diversity Plus: 3C Assay for Morphology Visualization (AID 2283025); details: primary human endothelial cells (HUVEC);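 further: fitted both ways so gain or loss versus DMSO counts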;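 on AC50: light microscopy image of cell morphology used as background control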
Procedure, shortened: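 Endothelial cells from human umbilical vein were treated with test chemicals for 24 h and inspected by light microscopy for changes in cell conformation.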

[13] = read-out: Pselectin, SELP (gene 6403); test: BSK_4H_Pselectin: BioMAP Diversity Plus: 4H Assay for Pselectin Biomarker Activity (AID 2283026); details: primary human endothelial cells (HUVEC); actives raise or lower the signal
Procedure, shortened: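 Human vascular endothelium from umbilical vein; P-selectin measured by ELISA at 24 h post-dose, with cytotoxicity checked by sulforhodamine B total-protein staining in parallel cultures (0.1% SRB after 10% TCA fixation, read at 560 nm).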

[14] = BSK_4H_SRB: Viability Assessment in the BioMAP Diversity Plus: 4H Assay (AID 2283027); details: primary human endothelial cells (HUVEC);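 further: cells exposed to compound for 24 h before staining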;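 on AC50: curves fitted both ways versus DMSO so AC50 may be loss or gain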
Procedure, shortened: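 Human umbilical vein endothelial cells were dosed with chemical and, after 24 h, fixed with 10% TCA, stained with 0.1% sulforhodamine B, and read at 560 nm to give total protein as a cytotoxicity measure. Bidirectional fitting relative to DMSO control.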

[15] = BSK_BE3C_SRB: Viability Assessment in the BioMAP Diversity Plus: BE3C Assay (AID 2283028); details: primary human bronchial epithelial cells;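 on AC50: fitted both ways so AC50 may mark signal gain or loss versus DMSO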
Procedure, shortened: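 Cytotoxicity read-out: SRB (0.1%) staining of TCA-fixed (10%) human lung bronchial epithelial cells, absorbance 560 nm, 24 h post-dosing. Curves fitted both directions relative to DMSO.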

[16] = read-out: Thrombomodulin, THBD (gene 7056); test: BSK_3C_Thrombomodulin: BioMAP Diversity Plus: 3C Assay for Thrombomodulin Biomarker Activity (AID 2283029); details: primary human endothelial cells (HUVEC); actives raise or lower the signal
Procedure, shortened: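 Thrombomodulin ELISA, human primary HUVEC, 24 h post-dose; data fitted in both directions relative to DMSO.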

[17] = read-out: Urokinase-type plasminogen activator receptor (uPAR), PLAUR (gene 5329); test: BSK_4H_uPAR: BioMAP Diversity Plus: 4H Assay for Urokinase-type plasminogen activator receptor (uPAR) Biomarker Activity (AID 2283030); details: primary human endothelial cells (HUVEC); actives raise or lower the signal
Procedure, shortened: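 uPAR level read by ELISA on HUVEC cultures (BioMAP 4H) 24 h post-dosing, analyzed for gain or loss relative to DMSO. Parallel SRB staining assessed overt cytotoxicity.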

[18] = target: human Retinoid X Receptor beta (RXRb), RXRB (gene 6257) (UniProt P28702); test: ATG_RXRb_TRANS: Attagene TRANS-FACTORIAL HepG2 Assay for human Retinoid X Receptor beta (RXRb) (AID 2283013; active means hit-call score of the fitted dose curve at least 0.9, where 1 is the maximum)
human Retinoid X Receptor beta (RXRb), RXRB (gene 6257), sequence (P28702 whole entry, looked up): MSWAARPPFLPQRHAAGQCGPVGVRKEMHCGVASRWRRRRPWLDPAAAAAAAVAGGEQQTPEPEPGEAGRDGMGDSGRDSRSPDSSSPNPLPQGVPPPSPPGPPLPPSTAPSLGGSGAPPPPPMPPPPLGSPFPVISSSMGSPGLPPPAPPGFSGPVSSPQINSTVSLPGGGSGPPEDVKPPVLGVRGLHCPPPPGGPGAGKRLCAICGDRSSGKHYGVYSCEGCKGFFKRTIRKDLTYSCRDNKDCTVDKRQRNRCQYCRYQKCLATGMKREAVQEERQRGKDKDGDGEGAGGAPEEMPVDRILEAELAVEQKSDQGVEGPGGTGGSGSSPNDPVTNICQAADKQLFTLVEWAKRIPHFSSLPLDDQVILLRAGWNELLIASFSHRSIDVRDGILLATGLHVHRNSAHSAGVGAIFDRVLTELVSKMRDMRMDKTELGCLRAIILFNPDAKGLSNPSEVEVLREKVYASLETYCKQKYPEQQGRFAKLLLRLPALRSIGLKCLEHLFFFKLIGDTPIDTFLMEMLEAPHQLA
Procedure, shortened: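 Multiplexed TRANS reporter assay in HepG2; 24 h dosing; reporter mRNA by RT-PCR/CE fluorescence; gain-of-signal relative to DMSO.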

[19] = target: human Vitamin D Receptor (VDR), VDR (gene 7421) (UniProt P11473); test: ATG_VDR_TRANS: Attagene TRANS-FACTORIAL HepG2 Assay for human Vitamin D Receptor (VDR) (AID 2283022; active means hit-call score of the fitted dose curve at least 0.9, where 1 is the maximum)
human Vitamin D Receptor (VDR), VDR (gene 7421), sequence (P11473 whole entry, looked up, the tested form may be a part): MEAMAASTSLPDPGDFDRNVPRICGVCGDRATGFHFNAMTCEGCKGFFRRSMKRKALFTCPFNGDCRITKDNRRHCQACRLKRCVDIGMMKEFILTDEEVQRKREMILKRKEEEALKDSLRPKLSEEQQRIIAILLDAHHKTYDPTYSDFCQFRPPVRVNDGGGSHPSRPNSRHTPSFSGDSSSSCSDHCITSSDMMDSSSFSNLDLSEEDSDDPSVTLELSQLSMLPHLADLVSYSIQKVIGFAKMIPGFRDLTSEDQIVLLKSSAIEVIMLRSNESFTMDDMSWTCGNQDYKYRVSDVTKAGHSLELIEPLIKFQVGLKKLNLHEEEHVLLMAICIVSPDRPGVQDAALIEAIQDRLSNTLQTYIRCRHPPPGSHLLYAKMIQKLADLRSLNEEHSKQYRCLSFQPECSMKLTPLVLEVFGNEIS
Procedure, shortened: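 Transactivation by an exogenous VDR-Gal4 chimera in transiently transfected HepG2 cells was measured as reporter transcript level 24 hours after chemical treatment. RT-PCR products were analysed by capillary electrophoresis and fitted in the positive direction relative to DMSO.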

Measured: AC50

E-selectin (Homo sapiens), sequence (P16581 whole entry, looked up): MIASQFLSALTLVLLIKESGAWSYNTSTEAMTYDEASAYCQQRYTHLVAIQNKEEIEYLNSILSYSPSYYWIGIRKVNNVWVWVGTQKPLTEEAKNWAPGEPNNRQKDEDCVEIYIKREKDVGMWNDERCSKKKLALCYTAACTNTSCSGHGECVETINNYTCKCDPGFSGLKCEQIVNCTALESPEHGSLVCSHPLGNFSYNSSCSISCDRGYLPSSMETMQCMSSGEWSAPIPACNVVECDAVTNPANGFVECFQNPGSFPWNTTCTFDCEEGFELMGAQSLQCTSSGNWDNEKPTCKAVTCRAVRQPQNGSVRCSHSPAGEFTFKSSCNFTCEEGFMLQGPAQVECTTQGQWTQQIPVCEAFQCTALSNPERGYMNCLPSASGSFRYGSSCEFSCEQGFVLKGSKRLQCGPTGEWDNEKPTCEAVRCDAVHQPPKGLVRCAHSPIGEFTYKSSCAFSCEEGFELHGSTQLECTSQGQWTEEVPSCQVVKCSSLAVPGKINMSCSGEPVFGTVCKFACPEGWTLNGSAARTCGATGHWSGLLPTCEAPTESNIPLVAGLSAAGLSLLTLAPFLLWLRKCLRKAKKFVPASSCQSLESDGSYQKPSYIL

CN(C)c1ccc(C(=C2C=CC(=[N+](C)C)C=C2)c2ccc(N(C)C)cc2)cc1
inactive: [1] | [2]
active: [3] 0.815 µM | [4] 2.36 µM | [5] 0.798 µM | [6] 0.66 µM | [7] 0.344 µM | [8] 5.53 µM | [9] 9.93 µM | [10] 4.93 µM | [11] 0.938 µM | [12] 16 µM | [13] 0.613 µM | [14] 8.49 µM | [15] 7.72 µM | [16] 3.97 µM | [17] 1.42 µM

c1ccc(C[n+]2cccc3ccccc32)cc1
inactive: [1] | [18] | [2] | [3] | [4] | [6] | [7] | [8] | [9] | [19] | [10] | [11] | [12] | [13] | [14] | [15] | [16] | [17]

CC(C)(C)c1cc(/C=C2\SC(N)=NC2=O)cc(C(C)(C)C)c1O
active: [3] 29.3 µM | [7] 27.5 µM | [9] 37.1 µM | [10] 29.1 µM | [12] 16.3 µM | [13] 13.3 µM | [14] 28.7 µM | [17] 36.7 µM
inactive: [1] | [18] | [4] | [11] | [15] | [16]

COCC(C)OCC(C)OCC(C)O (stereo unspecified)
inactive: [18] | [2] | [3] | [4] | [5] | [7] | [8] | [9] | [10] | [11] | [12] | [13] | [14] | [15] | [16] | [17]

CCN(CC)C(=O)c1cc(S(=O)(=O)Cc2ccccc2)c(N2CCC(c3ccccc3)CC2)cc1N(CC)CCN(C)C
active: [3] 27.2 µM | [4] 9.53 µM | [5] 10.4 µM | [7] 6.27 µM | [8] 13.8 µM | [9] 29.9 µM | [10] 5.18 µM | [12] 6.48 µM | [13] 7.87 µM | [14] 19.2 µM | [15] 11 µM | [16] 4.43 µM | [17] 19.8 µM

COc1ccc2cc(S(=O)(=O)N[C@H](CC(=O)N[C@H](Cc3ccc(CN4[C@H](C)CCC[C@@H]4C)cc3)C(=O)N(C)C(C)C)c3ccc4c(c3)OCO4)ccc2c1
inactive: [1] | [3] | [4] | [9] | [19] | [11] | [15] | [16]
active: [5] 12.5 µM | [7] 24.3 µM | [8] 16.3 µM | [10] 20.8 µM | [12] 5.55 µM | [13] 10.8 µM | [14] 19.1 µM | [17] 19.1 µM

CC[C@@H]1C[C@H](N(Cc2cc(C(F)(F)F)cc(C(F)(F)F)c2)C(C)=O)c2cc(C(F)(F)F)ccc2N1C(=O)OC(C)C
inactive: [1] | [18] | [3] | [4] | [6] | [7] | [8] | [9] | [19] | [10] | [11] | [12] | [13] | [14] | [15] | [16] | [17]
